In paper PMC4336329 (PLoS ONE, 2015):
In all, about 310,000 compounds went through this assay and about 2,200 (0.71%) showed an effect of 50% or more. Effects have a minus sign here. The sample as a whole holds a higher share of strong results than the screen did.

Biological target: human ether-à-go-go-related gene (hERG) potassium channel (human, UniProt Q12809)
Assay: primary screen, population patch clamp on CHO cells stably expressing hERG; higher = less effect of the substance

human ether-à-go-go-related gene (hERG) potassium channel, sequence (Q12809 whole entry, looked up): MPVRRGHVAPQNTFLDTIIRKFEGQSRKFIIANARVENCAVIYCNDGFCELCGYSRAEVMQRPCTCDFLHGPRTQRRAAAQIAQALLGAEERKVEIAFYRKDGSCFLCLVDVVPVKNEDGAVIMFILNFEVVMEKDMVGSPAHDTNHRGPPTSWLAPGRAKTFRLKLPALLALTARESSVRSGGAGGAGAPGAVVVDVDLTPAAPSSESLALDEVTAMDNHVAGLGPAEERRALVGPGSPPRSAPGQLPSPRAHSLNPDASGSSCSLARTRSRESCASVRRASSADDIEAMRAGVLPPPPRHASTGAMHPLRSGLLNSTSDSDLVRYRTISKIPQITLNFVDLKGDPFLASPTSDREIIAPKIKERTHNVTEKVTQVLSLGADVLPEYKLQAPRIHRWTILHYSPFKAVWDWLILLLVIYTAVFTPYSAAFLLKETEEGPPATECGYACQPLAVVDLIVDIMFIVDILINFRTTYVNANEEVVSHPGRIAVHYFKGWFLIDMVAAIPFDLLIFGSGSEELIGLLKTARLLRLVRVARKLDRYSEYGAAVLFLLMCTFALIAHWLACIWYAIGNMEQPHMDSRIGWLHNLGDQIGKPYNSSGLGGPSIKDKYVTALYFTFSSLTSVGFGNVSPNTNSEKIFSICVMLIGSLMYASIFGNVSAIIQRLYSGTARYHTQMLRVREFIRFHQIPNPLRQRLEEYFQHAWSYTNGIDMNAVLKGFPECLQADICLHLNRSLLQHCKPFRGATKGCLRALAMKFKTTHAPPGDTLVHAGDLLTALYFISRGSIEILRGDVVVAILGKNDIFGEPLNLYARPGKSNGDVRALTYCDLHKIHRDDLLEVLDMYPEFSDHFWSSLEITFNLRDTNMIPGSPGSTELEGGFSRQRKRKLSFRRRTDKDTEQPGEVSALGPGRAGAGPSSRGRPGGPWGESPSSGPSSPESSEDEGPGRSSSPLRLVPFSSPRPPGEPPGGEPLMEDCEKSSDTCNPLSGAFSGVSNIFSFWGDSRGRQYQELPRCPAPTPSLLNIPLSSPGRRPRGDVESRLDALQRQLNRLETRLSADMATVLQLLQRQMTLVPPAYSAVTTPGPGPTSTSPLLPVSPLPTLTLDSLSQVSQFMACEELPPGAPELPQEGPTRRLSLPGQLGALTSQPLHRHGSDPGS

In order of falling “hERG current change (%, negative = inhibition) at 1uM” value:
1. O=C1C2=C(SCCS2)C(=O)N1c1ccccc1  20.6%
2. CCOc1cc(/C=C2\C(=O)ON=C2c2ccccc2)ccc1OC  17.4%
3. O=C(O)COc1ccc(C(NC(=O)c2c(F)cccc2F)NC(=O)c2c(F)cccc2F)cc1  16.9%
4. Cc1nc(NC(=O)c2ccccc2[N+](=O)[O-])sc1C(=O)N(C)C  16.4%
5. CCn1cc(CCCC(=O)NCc2ccc(OC)cc2)c2ccccc21  15.1%
6. COc1ccc(NC2CCCN(C(=O)c3cccs3)C2)cc1 (stereo not shown)  12.5%
7. O=C(O)c1ccc(S(=O)(=O)N(CCc2ccccc2)Cc2ccc(Cl)cc2)cc1  11.5%
8. Cc1cc(C)cc(Nc2nc3c(S(=O)(=O)c4ccccc4)nnn3c3ccccc23)c1  11.3%
9. CCCc1nnc(SCC(=O)Nc2ccc(OC)cc2)n1N  11.1%
10. CCOC(=O)c1sc(NC(=O)CCN2CCCCCC2)c(C(=O)OCC)c1C  10.6%
11. CNCCOc1nc(N2CCOCC2)nc(C)c1[N+](=O)[O-]  10.1%
12. C/C(=N\NC(=O)c1ccc(CN2CCOCC2)cc1)c1ccc([N+](=O)[O-])cc1  10%
13. CCOC(=O)CSC1=NC(=O)/C(=C/c2ccc(Br)cc2)S1  9.71%
14. Brc1ccc(-c2cnco2)cc1  9.53%
15. C/C(=N\NC(=O)CN1CCN(S(=O)(=O)c2ccc(C)cc2)CC1)c1ccc(O)cc1  9.16%
16. CCc1ccc(CNCc2cccnc2)cc1  9.07%
17. CCOC(=O)COc1ccc(S(=O)(=O)NCc2ccncc2)cc1  8.78%
18. CCC(CCC(=O)Nc1ccn(-c2ccccc2)n1)C(=O)O (stereo not shown)  7.09%
19. O=C(CCN1C(=O)c2ccccc2C1=O)NC(=S)Nc1ccccc1Cl  5.29%
20. C=CCN=C1SC(C)C(=O)N1S(=O)(=O)c1ccccc1 (stereo not shown)  4.31%
21. COc1ccc(-c2cc(C(F)(F)F)n3nc(C(=O)N4CCCCC4)cc3n2)cc1  4.13%
22. O=C(c1ccc2c(c1)N(Cc1ccccc1)C(=O)CS2)N1CCOCC1  1.45%
23. COc1ccc(S(=O)(=O)NC2CCCCC2)cc1C(=O)N1CCCCC1  0.2%
24. CC(Oc1ccc(Cl)cc1)C(=O)Nc1ccccc1C(=O)N1CCOCC1 (stereo not shown)  -1.27%
25. O=C(CN1CCN(S(=O)(=O)c2ccc(Br)cc2)CC1)N/N=C/c1cccnc1  -1.72%
26. C/C(=N\NC(=O)CN1CCN(Cc2ccccc2)CC1)c1cccs1  -2.13%
27. CCN(CC(=O)NCc1ccc(F)cc1)C(=O)c1ccc(Cl)cc1  -2.66%
28. C/C(=N\NC(=O)CN1CCN(Cc2ccccc2)CC1)c1ccncc1  -3.1%
29. COc1cc(/C(C)=N/N2CCN(Cc3ccc(C)cc3)CC2)ccc1O  -3.97%
30. CCS(=O)(=O)NC(C)c1nnc2n1-c1ccc(Br)cc1C(c1ccccc1Cl)=NC2 (stereo not shown)  -4.22%
31. CCOC(=O)c1sc(NC(=O)CCN2CCN(C)CC2)c(C(=O)OCC)c1C  -15.3%
32. CC(=O)Oc1ccc(/C(C)=N\N2CCN(Cc3ccc(Cl)cc3)CC2)cc1  -16.4%
33. C/C(=N/NC(=O)CN1CCN(Cc2ccccc2Cl)CC1)c1ccncc1  -18.3%
34. CCN(CC(=O)NCc1ccc(Cl)cc1)C(=O)CCc1ccccc1  -19.8%
35. Cc1ccc(S(=O)(=O)N2CCN(CC(=O)N/N=C\c3ccncc3)CC2)cc1  -26.2%
36. C/C(=N/NC(=O)CN1CCN(S(=O)(=O)c2ccc(Br)cc2)CC1)c1ccncc1  -44.3%
37. O=C(CN1CCN(S(=O)(=O)c2ccc(Br)cc2)CC1)N/N=C/c1ccncc1  -51.8%
38. CCN(CC(=O)NCc1ccc(Cl)cc1)C(=O)NCc1ccc(Cl)cc1  -54.1%
39. CCOC(=O)c1sc(NC(=O)CCN2CCN(CC)CC2)c(C(=O)OCC)c1C  -59.8%
40. CC(=O)Oc1ccc(/C(C)=N/N2CCN(Cc3ccc(C)cc3)CC2)cc1  -69.8%
41. C/C(=N/NC(=O)CN1CCN(Cc2ccccc2)CC1)c1ccc([N+](=O)[O-])cc1  -72.9%
42. C/C(=N\NC(=O)CN1CCN(S(=O)(=O)c2ccc(C)cc2)CC1)c1ccncc1  -77.6%
43. C/C(=N\NC(=O)CN1CCN(Cc2ccc(C)cc2)CC1)c1ccncc1  -77.9%
